Compounds with a hit are over-represented: about 19% of the library has one in this group of screens.
SARS PLP yeast – blocks SARS-CoV papain-like protease in a yeast assay; S. cerevisiae expressing SARS-CoV PLpro, growth rescue; Potency, µM (titrated, usually from 32.9 µM), without a hit: at the top dose activity, positive = growth rescue, most hits filed as activators; 330,000 tested, 0.19% active; AID 485353; calls by dose curve; further: potency means the concentration at half of the fitted maximal effect; 0% is about no effect; nearly all actives have a fitted effect of over 55% in size
Pf growth 96h – P. falciparum growth inhibition at 96 hours; P. falciparum luciferase reporter growth, 96 h; Potency, µM (highest dose often 28.7 µM), for inactives: at the top dose activity change, negative = inhibition, hits mostly inhibitors; 320,000 tested, 6.9% active; further: potency means the concentration at half of the fitted maximal effect; on the % scale 0 is the no-effect control and ±100 the full control effect
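Infected RBCs, 2% Hct / 0.05% parasitemia final; luciferase-reporter P. falciparum; cpd 96 h, 37 C, 5% CO2; luciferase detection reagent; luminescence.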
Pf growth 48h – P. falciparum growth inhibition at 48 hours (one generation) | P. falciparum luciferase growth in erythrocytes, 48 h | Potency, µM (series often up to 28.7 µM), for inactives: top-dose activity change, negative = inhibition, most hits filed as inhibitors | 310,000 tested, 5.9% active; further: potency means the concentration at half of the fitted maximal effect; on the % scale 0 is the no-effect control and ±100 the full control effect
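A one-generation exposure of luciferase-tagged malaria parasites in RPMI 1640/Albumax erythrocyte culture, 37 C and 5% CO2. Inhibition is inferred from decreased luminescence after adding detection reagent.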
AMA1 RON2 block – disrupts binding of P. falciparum AMA1 to RON2. Potency, µM (top dose mostly 58.2 µM), without a hit: at the top dose activity change, negative = inhibition, actives largely listed as inhibitors. AlphaScreen AMA1-biotinylated RON2 peptide binding. 360,000 tested, 0.2% active;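 further: potency means the concentration at half of the fitted maximal effect; 0% = vehicle wells and -100% = peptide control; nearly all actives have a fitted effect of over 45% in size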
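AMA1 (3D7) with his tag at 25 nM final met compounds first, then biotinylated RON2 peptide at 25 nM; detection used donor plus acceptor beads, 10 µg/mL apiece, read by AlphaScreen after 30 min at room temperature.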
Cycloheximide cs – affects cycloheximide protein synthesis inhibition readout, counter-screen. cell reporter, cycloheximide protein synthesis inhibition counterscreen. max response, %. 300,000 tested, 12% active. AID 2314; in the data active means max response mostly above about 13%, no sharp cut-off; inactive means mostly below about 14%; further: read at 38.3 µM for the half of the compounds with a filed dose; 0% is about no effect
Shiga toxin inh – blocks Shiga toxin action in Vero cells; AID 2315; 290,000 tested, 9.2% active; inhibition, % at 38.7 µM; Vero cells, Shiga toxin protein synthesis inhibition reporter; in the data active means inhibition mostly above about 28%, no sharp cut-off; inactive means mostly below about 43%; further: 0% is about no effect
The depositor's hits bear a star; ? = inconclusive; · = not tested or not shown; + = active, no number; [ ] = dose if it differs, or a comment. Unless noted, the call rests on the fitted dose curve; in most records, active means well fitted curve in the direction sought with a large enough effect; inconclusive means small, poorly fitted or top-dose-only effect, or another doubt; inactive means no such curve, though single readings can be large; an effect the other way counts as inactive or inconclusive.

SMILES	SARS PLP yeast	Pf growth 96h	Pf growth 48h	AMA1 RON2 block	Cycloheximide cs	Shiga toxin inh
COC(=O)C1=C(c2ccccc2OCc2ccccc2)C[C@@H]2CC[C@H]1N2C(=O)NCCOc1ccccc1Cl	0%	?	5.2µM*	-9%	·	·
Cc1ccsc1/C=C(\C(=O)c1ccc(OC(C)C)cc1)c1nc2ccccc2o1	5%	?	?	-27%	122*	+
Cc1cc(O)c2c(c1)OC(C)(C)C1=C2CC(C)CC1 (stereo not given)	-3%	9%	6.6µM*	-11%	-1	·
CC(C)(C)c1ccc(C(=O)Nc2cccc3c(=O)[nH][nH]c(=O)c23)cc1	12%	?	242%	-8%	56*	55*
Clc1ccc(-c2cc(CSc3cccc(Cl)c3)on2)cc1	1%	4%	84%	260%	-1	3
O=C(NC(Cc1ccccc1)C(=O)N1CCN(c2ccc(F)cc2)CC1)c1ccccc1 (stereo not given)	·	·	·	-11%	·	·
c1ccc(OCCCCN2CCCCC2)cc1	-7%	27%	-1%	7%	-2	-2
COC(=O)/C=C/c1ccc(OC(=O)OC)c(OC(=O)OC)c1	-31%	24%	5%	-1%[11.6 µM]	9	-5
COC(=O)C(O)(c1ccc(N(C)C(=O)c2ccc(Cl)c(Cl)c2)cc1)C(F)(F)F (stereo not given)	19%	-3%	-6%	18%	-4	-9
Oc1ccc(C(=C(Cl)Cl)c2ccc(O)cc2)cc1	-2%	2.3µM*	2.9µM*	·	-1	-7
Cc1n[nH]c(C)c1N=Nc1ccc(Br)cc1	-16%	30%	18%	-9%	27*	51
CC(C)(C)C(=O)OCc1cn(-c2ccccc2)nn1	2%	44%	26%	4%	30*	59*
COc1ccc(C(=O)/C=C/Nc2ccc([N+](=O)[O-])cc2C)c(OC)c1	-4%	50%	32%	1%	2	4
CC12CN3CCN(CC(C3)C1O)C2 (stereo not given)	-7%	?	·	-8%	3	-15
Cc1ccc(C)c(NC(=O)Cc2nc(CCl)cs2)c1	-7%	?	15µM*	-12%	-2	4
CCn1c(NC(C)=O)nc2ccccc21	-12%	?	19%	43%	-3	-3
Cc1ccc(F)c(NC(=O)c2ccc(Cn3cc(Cl)cn3)cc2)c1	-2%	-6%	?	7%	39*	37
O=C(N=C1c2ccccc2CN1c1cccc(Cl)c1)c1cccnc1	-23%	-40%	66%	17%	34*	26*
CCn1c(NC(=O)c2cccs2)nc2ccccc21	-10%	·	?	27%	47*	65
CCCCNC(=O)Nc1nnc(-c2ccc(OCC)cc2)o1	8%	·	?	103%	1	-7
Cc1cccc(-c2nnc3sc(-c4ccccc4)nn23)c1	1%	2.3µM*	14%	-11%	4	5
COc1ccc(NC(=O)CN(C)C(=O)C2=COCCO2)cc1	-2%	31%	4%	-2%	·	·
Cc1cccc(NP(C)(=O)c2nc3c(s2)CCCC3)c1 (stereo not given)	-6%	46%	0%	?	25*	37*
CCOc1cc2c(cc1OCC)-n1cccc1C(c1ccccc1OC)NC2 (stereo not given)	-4%	0%	10µM*	?	-2	-19
Cc1ccc(-c2nnc(N3CCN(C(=O)Cn4c(=O)n(C)c5ccccc54)CC3)c3ccccc23)cc1	1%	·	-2%	-4%	-1	-29
SMILES	SARS PLP yeast	Pf growth 96h	Pf growth 48h	AMA1 RON2 block	Cycloheximide cs	Shiga toxin inh
COc1ccc(/C=N\N=C(N)N)cc1	1%	7%	?	-2%	-2	1
Cc1ccc(Nc2c(-c3ccc(N(C)C)cc3)nc3ncccn23)cc1	-1%	?	?	-25%	14	21
COc1ccc(OC)c(C(c2nnnn2Cc2ccccc2)N2CCN(C3CCCCC3)CC2)c1 (stereo not given)	3%	-16%	10µM*	-3%	-1	-12
CC1Cc2ccccc2N1C(=O)COc1ccc2c(c1)OCO2 (stereo not given)	-9%	-3%	13%	14%	34*	74*
O=C(O)c1ccc(NC(=S)NC(=O)c2ccc(-c3ccc(Br)cc3)o2)cc1	-3%	67%	?	2%	7	18
CCC(=O)Nc1cccc(Br)c1	-4%	?	13%	0%	1	1
COc1ccccc1OCC#CCN1CCCC1	-1%	?	7%	-2%	-2	-11
Cc1nn(C)c(C(=O)NCc2ccc(Cl)cc2)c1Cl	-25%	40%	21%	-4%[11.6 µM]	-3	5
CC(CN1CCN(Cc2ccccc2)CC1)c1ccccc1 (stereo not given)	-8%	-16%	-29%	3%	-2	·
CCN1CCN(Cc2ccc(NC(=O)c3ccc(C)c(NC(=O)c4ccc5n[nH]nc5c4)c3)cc2C(F)(F)F)CC1	-4%	28%	4%	81%	-4	-4
